In PubChem BioAssay AID686978 (National Center for Advancing Translational Sciences (NCATS), 2013):
Screen size: about 420,000 compounds; about 64,000 (15%) were called active. Another 27% or so got no clear call; they are omitted. Calls follow the shape of the dose curve; as a rule, active = well fitted inhibition curve with a large enough effect; inconclusive = small, poorly fitted or top-dose-only effect; inactive = flat fitted curve, though single readings scatter. A selection follows. Where a call stands in place of a potency, no number is given.
Potency is read from the fitted curve at half-maximal effect.

Assay: qHTS for Inhibitors of human tyrosyl-DNA phosphodiesterase 1 (TDP1): qHTS in cells in absence of CPT; also: nearly all actives have a fitted effect of over 55% in size
Settings: DT40 Tdp1-/- hTDP1 cells, no CPT, ATP luminescence, 48 h; activity change, negative = growth inhibition: at 46.2 µM (top of the series)
How it was run: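 Readout: luminescence from CellTiter-Glo after 30 min in the dark at RT. Cells: DT40 Tdp1-/- with stable hTDP1, 400/well. Exposure: compounds alone, ≥48 hr, 37 °C.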
For `Cc1ccc(S(=O)(=O)NNC(=O)Nc2cccc3ccccc23)cc1`, the Potency was “inactive”. With `O=C(C1CCCO1)N1CCN(S(=O)(=O)c2ccc(Br)cc2)CC1` (stereo unspecified) the Potency was “inactive”. With `FC(F)(F)c1ccccc1-c1cc(NCc2ccccc2)ncn1` the Potency was 9.2 µM (active). For `COC(=O)c1ccccc1NC(=O)CSc1ccccn1`, the Potency was “inactive”. With `COc1ccc(C(C#N)N2N=C(C)CC2(C)C)cc1` (stereo unspecified) the Potency was “inactive”. With `Cc1ccc2c(c1)N(CC(=O)NCCCN1CCCCC1)C(=O)c1cccnc1O2` the Potency was “inactive”. For `COCCCNC(=S)NC(=O)c1ccc([N+](=O)[O-])cc1`, the Potency was “inactive”. In the case of `CCC(C)CN1CCC(CO)(Cc2ccccc2Cl)CC1` (stereo unspecified), the Potency is reported as “inactive”. With `COc1ccccc1OCCNCC(O)COc1cccc2[nH]c3ccccc3c12` (stereo unspecified) the Potency was 16.4 µM (active). For `COc1ccc(C2/C(=C(/O)c3ccccc3)C(=O)C(=O)N2c2ncccn2)cc1OC` (stereo unspecified), the Potency was “inactive”. For `S=C1SCN(CCN2CCOCC2)CN1Cc1ccccc1`, the Potency was 3.16 µM (active). For `CSCC(=O)N1CCCC(C(=O)c2cc(F)ccc2F)C1` (stereo unspecified), the Potency was “inactive”. In the case of `COc1ccc2[nH]c(=O)c(C3c4cc(OC)c(OC)cc4CCN3C(=O)c3ccco3)cc2c1` (stereo unspecified), the Potency is reported as “inactive”. For `Cc1ccc2nc(COc3ccc(NC(=O)COc4ccccc4F)cc3)cc(=O)n2c1`, the Potency was “inactive”. In the case of `O=S(N1CCCCCC1)C12CC3CC(CC(C3)C1)C2` (stereo unspecified), the Potency is reported as “inactive”. For `Cc1cccc(OCC(=O)NCCCNC(=O)c2ccccn2)c1`, the Potency was “inactive”. For `CN(C)S(=O)(=O)c1ccc(N2CCCC2)c(C(=O)Nc2cccc(F)c2)c1`, the Potency was “inactive”. With `COc1ccc(Cn2ccn(CC(=O)Nc3cc(C)ccc3C)c(=O)c2=O)cc1` the Potency was “inactive”. For `O=C1OC(Cc2ccccc2)C(c2ccccc2)C1=O` (stereo unspecified), the Potency was “inactive”. In the case of `Cc1cccc(NC(=O)C(C)N2C(=O)C3C4CC(C(Br)C4Br)C3C2=O)c1` (stereo unspecified), the Potency is reported as “inactive”. For `O=C1NC(c2ccccc2)CCC1(Cl)Cl` (stereo unspecified), the Potency was “inactive”. With `CC1(c2cccc([N+](=O)[O-])c2)CC(C)(C)N(C(=O)c2ccccc2)c2ccccc21` (stereo unspecified) the Potency was 18.4 µM (active). With `COc1ccc(OC)c(-n2c(-c3ccn[nH]3)n[nH]c2=S)c1` the Potency was “inactive”. In the case of `Cc1cccc(C(=O)Nc2ccc(C(=O)/C=C/c3cccs3)cc2)c1`, the Potency is reported as 16.4 µM (active). With `Oc1ccc(/C=N/Nc2ccc(C(F)(F)F)cn2)cc1O` the Potency was 2.59 µM (active). With `CCCCNCCS(=O)(=O)NCc1ccccc1` the Potency was “inactive”. In the case of `COc1cc2ccccc2cc1C(=O)N(CCN(C)C)c1nc2c(F)cccc2s1`, the Potency is reported as “inactive”. For `CC(=O)NC(NC(=S)Nc1c(C)n(C)n(-c2ccccc2)c1=O)C(Cl)(Cl)Cl` (stereo unspecified), the Potency was “inactive”. For `O=S(=O)(c1ccccc1)N1CCc2ccccc21`, the Potency was “inactive”. In the case of `COc1ccc(S(=O)(=O)N2CCN(C(=O)NC3CCCCC3)CC2)cc1`, the Potency is reported as “inactive”. In the case of `COC(=O)C[C@@H]1C=C[C@@H](NC(=O)c2ccc3c(c2)OCO3)[C@@H](CO)O1`, the Potency is reported as “inactive”. For `CCCCC(CC)CNC(=O)C1CCN(S(=O)(=O)c2cccc3nsnc23)CC1` (stereo unspecified), the Potency was “inactive”. In the case of `COc1c(F)c(F)c(C(=O)O)c(Nc2ccccc2C)c1F`, the Potency is reported as “inactive”. For `COc1ccc(C(=O)Nc2ccc(C(=O)NCC3CCCO3)cc2)c(OC)c1OC` (stereo unspecified), the Potency was “inactive”. With `COC(=O)CNC(=O)c1ccc(OC2CCN(C(=O)C3CC3)CC2)cc1` the Potency was “inactive”. With `CC(c1ccccn1)N(CCN(C)C)C(=S)Nc1ccccc1F` (stereo unspecified) the Potency was “inactive”. In the case of `CCc1cc2c(cc3c(=O)n(CC(=O)N4CCN(c5cc(Cl)ccc5C)CC4)nc(CC)n32)s1`, the Potency is reported as “inactive”. In the case of `Cc1cccc(NC(c2cccc(F)c2)c2ccc3ccc(C)nc3c2O)n1` (stereo unspecified), the Potency is reported as 5.8 µM (active). For `Cc1cc(=O)oc(C)c1C(=O)NC1CC(C)(C)NC(C)(C)C1`, the Potency was “inactive”. In the case of `COc1ccc(NC(=O)C2CCC(CNC(=O)[C@@H]3Cc4ccccc4CN3)CC2)cc1` (stereo partly specified), the Potency is reported as “inactive”. With `COCCn1c(=O)c(-c2cc(F)cc(F)c2)nc2cncnc21` the Potency was “inactive”. In the case of `CCCCCN(C(=O)NC(=O)Nc1cccc(C)c1C)S(C)(=O)=O`, the Potency is reported as “inactive”. In the case of `CCCNC(=O)C1CC(=O)N(c2ccc(OCC(=O)Nc3cccc(C)c3C)cc2)C1` (stereo unspecified), the Potency is reported as “inactive”. For `COc1ccccc1C(=O)Nc1cccc(C(=O)N2CCOCC2)c1`, the Potency was “inactive”. For `CCOc1ccc(C(O)Cn2c(=N)n(CCN3CCCCC3)c3ccccc32)cc1` (stereo unspecified), the Potency was 23.1 µM (active). In the case of `Cc1ccc2c(C(=O)CN3CCCC3)c(C)[nH]c2c1`, the Potency is reported as “inactive”. For `COc1ccc(F)cc1C(=O)C1CCCN(C(=O)CCc2ccccn2)C1` (stereo unspecified), the Potency was 18.4 µM (active). For `Cc1ccc([C@H]2N[C@]3(CCCN(CC4CCCCC4)C3=O)[C@H]3C(=O)N(Cc4ccccc4)C(=O)[C@@H]23)cc1`, the Potency was 23.1 µM (active). For `O=C(Nc1ccccc1)N(Cc1cccnc1)Cc1ccco1`, the Potency was “inactive”. With `COc1ccc(C(=O)c2c(C)c(CCC#N)n3ccccc23)c(OC)c1` the Potency was 20.6 µM (active). With `COc1ccc(S(=O)(=O)Nc2ccc3c(c2)OCO3)cc1Cl` the Potency was “inactive”. In the case of `Cc1sc2ncnc(SCC(=O)NC3CCS(=O)(=O)C3)c2c1C` (stereo unspecified), the Potency is reported as “inactive”. With `C[C@H](NC(=O)OC(C)(C)C)c1nnc(SCC(=O)Nc2ccc(Br)cc2)o1` the Potency was “inactive”. With `O=C(CCS(=O)(=O)c1cccc2nsnc12)N1CCN(c2ccccc2F)CC1` the Potency was “inactive”. In the case of `CC(N)C12CC3CC(CC(O)(C3)C1)C2` (stereo unspecified), the Potency is reported as “inactive”. In the case of `O=C1CCC(CCC(=O)N2CCCC(C(=O)c3ccc(Cl)cc3)C2)=NN1` (stereo unspecified), the Potency is reported as “inactive”. For `CCOCCC(=O)Nc1ccc2c(c1)c(=O)n(C)n2-c1ccc2ccccc2c1`, the Potency was 5.8 µM (active). With `CCC(C)c1ccccc1N1CC(C(=O)N2CCN(S(=O)(=O)c3ccc(F)cc3)CC2)CC1=O` (stereo unspecified) the Potency was “inactive”. For `Cc1ccc(CNC(=O)CCC(=O)N2CC(C)Sc3ccccc32)cc1` (stereo unspecified), the Potency was “inactive”. For `Nc1nc(SCC(=O)NNc2c(Cl)cc(Cl)cc2Cl)n[nH]1`, the Potency was “inactive”. With `COc1ccc(Cl)cc1NC(=O)CSc1nc(-c2cccs2)cc(C(F)(F)F)n1` the Potency was 20.6 µM (active). For `CCn1c(C(C)NC(=O)c2ccc(C)cc2)n[nH]c1=S` (stereo unspecified), the Potency was “inactive”. In the case of `Cc1cc([N+](=O)[O-])nn1CCCC(=O)Nc1cccnc1Cl`, the Potency is reported as “inactive”. For `CCc1ccc(-c2nn(-c3ccccc3)cc2CSC(=N)N)cc1`, the Potency was 23.1 µM (active). For `COc1ccc(NS(=O)(=O)c2cc3c(cc2C)N(C(C)=O)CCO3)cc1`, the Potency was “inactive”. In the case of `CCCc1nn2c(=O)cc(COC(=O)c3ccc(NC(=O)C(C)Oc4ccccc4)cc3)nc2s1` (stereo unspecified), the Potency is reported as “inactive”.
